Molecules are shown by their SMILES. The panel holds about 79,000 compounds, 15% with a hit somewhere; the sample as a whole holds those more often. Unmarked numbers belong to inactive results. Active and inactive are the calls of the source. Cut-off read from the data, not from the text of the source: active = growth inhibition above about 70%; inactive = the rest.

Experiment [1] in a line: NCI Yeast Anticancer Drug Screen. Data for the rad50 strain (AID 155).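 Note: 0% = growth of vehicle-only cultures of the same strain.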 Conditions: S. cerevisiae rad50 strain growth inhibition, active compounds read high. The procedure, abridged:
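Readout: growth inhibition relative to vehicle-treated cultures. Compound exposure was carried out in a genetically defined yeast strain deficient in DNA damage repair.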

A short description of experiment [2]: NCI Yeast Anticancer Drug Screen. Data for the mec2-1 strain (AID 157). Conditions: S. cerevisiae mec2-1 strain, active compounds read high. The procedure, abridged: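 Vehicle-treated cultures served as reference for growth inhibition of compound-exposed mec2-1 yeast.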
Experiment [3] in a line: NCI Yeast Anticancer Drug Screen. Data for the sgs1 mgt1 strain (AID 161).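 Note: 0% = growth of cultures given vehicle only.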 Conditions: S. cerevisiae sgs1 mgt1 strain, active compounds read high. The procedure, abridged:
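Genetically altered yeast, compound exposure, growth inhibition relative to vehicle.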

Experiment [4] is described as follows: NCI Yeast Anticancer Drug Screen. Data for the cln2 rad14 strain (AID 165).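 Note: 0% = growth equal to vehicle treated cultures.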 Conditions: S. cerevisiae cln2 rad14 strain, active compounds read high. The procedure, abridged:
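Each compound was tested on cln2 rad14 yeast. Inhibition of growth was calculated against vehicle-exposed controls.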

The nature of experiment [5]: NCI Yeast Anticancer Drug Screen. Data for the bub3 strain (AID 167). Conditions: S. cerevisiae bub3 mutant strain, active compounds read high. The procedure, abridged:
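Readout: yeast growth inhibition, expressed relative to vehicle-only wells. The test organism is a mutant strain from a panel with lesions in DNA repair or checkpoint genes.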

A short description of experiment [6]: NCI Yeast Anticancer Drug Screen. Data for the mlh1 rad18 strain (AID 175). The following applies: S. cerevisiae mlh1 rad18 strain growth inhibition, active compounds read high. The procedure, abridged: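 Vehicle-treated cultures served as the reference for growth inhibition in a yeast strain carrying DNA damage repair alterations exposed to each compound.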
[7] abbreviates: at 5.0 µM (retest, dose inferred, filed as 0.5).
Setting [8] is: at 50.0 µM (retest, dose inferred, filed as 5.0).

For `CSC1NNC2(C(=O)N1)c1ccccc1-c1ccccc12` (stereo not given), the growth inhibition in experiment [1] (setting [7]) is -2%; in experiment [1] (setting [8]), 96% (active); in experiment [1] (at 50.0 µM), 87.3% (active); in experiment [2] (setting [7]), -15%; in experiment [2] (setting [8]), 98% (active); in experiment [2] (at 50.0 µM), 87.9% (active). The growth inhibition in experiment [3] (setting [7]) was 2%; in experiment [3] (setting [8]), 96% (active); in experiment [3] (at 50.0 µM) it was 90.7% (active); in experiment [4] (setting [7]), 9%; in experiment [4] (setting [8]), 96% (active); in experiment [4] (at 50.0 µM) it was 88.5% (active). Moreover, the growth inhibition in experiment [5] (setting [7]) is 13%; in experiment [5] (setting [8]), 97% (active); in experiment [5] (at 50.0 µM), 91.7% (active); in experiment [6] (setting [7]), -1%; in experiment [6] (setting [8]), 96% (active); in experiment [6] (at 50.0 µM), 88.8% (active).
For `OC1CCCCC1Cc1ccc(Cl)cc1` (stereo not given), the growth inhibition in experiment [1] (setting [7]) is -2%; in experiment [1] (setting [8]) it was 56%; in experiment [1] (at 50.0 µM), 90.5% (active); in experiment [2] (setting [7]), 4%; in experiment [2] (setting [8]) it was 26%; in experiment [2] (at 50.0 µM), 93.8% (active). Moreover, the growth inhibition in experiment [3] (setting [7]) is 4%; in experiment [3] (setting [8]), 31%; in experiment [3] (at 50.0 µM), 65.3%; in experiment [4] (setting [7]) it was -2%; in experiment [4] (setting [8]) it was 30%; in experiment [4] (at 50.0 µM) it was 90% (active). Moreover, the growth inhibition in experiment [5] (setting [7]) was 32%; in experiment [5] (setting [8]), 97% (active); in experiment [5] (at 50.0 µM), 98.8% (active); in experiment [6] (setting [7]), -2%; in experiment [6] (setting [8]), 45%; in experiment [6] (at 50.0 µM) it was 93.4% (active).
For the compound `CC(=O)Nc1nnc(-c2coc3ccccc3c2=O)s1`, the growth inhibition is 7% in experiment [1] (setting [7]); 0% in experiment [1] (setting [8]); 50.9% in experiment [1] (at 50.0 µM); 4% in experiment [2] (setting [7]); 3% in experiment [2] (setting [8]); 6.25% in experiment [2] (at 50.0 µM). The growth inhibition was 1% in experiment [3] (setting [7]); -3% in experiment [3] (setting [8]); 20.4% in experiment [3] (at 50.0 µM); 9% in experiment [4] (setting [7]); 1% in experiment [4] (setting [8]); 10.7% in experiment [4] (at 50.0 µM). Besides, the growth inhibition was 4% in experiment [5] (setting [7]); 1% in experiment [5] (setting [8]); 15.4% in experiment [5] (at 50.0 µM); 2% in experiment [6] (setting [7]); -4% in experiment [6] (setting [8]); 12.1% in experiment [6] (at 50.0 µM).
Take `Cc1c(N=Nc2ccc(Br)cc2)c(-c2ccccc2)nn1C(N)=S`: the growth inhibition in experiment [1] (setting [7]) was -2%; in experiment [1] (setting [8]), 93% (active); in experiment [1] (at 50.0 µM), 97.7% (active); in experiment [2] (setting [7]), 1%; in experiment [2] (setting [8]), 97% (active); in experiment [2] (at 50.0 µM) it was 97.5% (active). The growth inhibition in experiment [3] (setting [7]) is 7%; in experiment [3] (setting [8]), 97% (active); in experiment [3] (at 50.0 µM), 98% (active); in experiment [4] (setting [7]) it was -4%; in experiment [4] (setting [8]) it was 94% (active); in experiment [4] (at 50.0 µM), 95.4% (active). Also, the growth inhibition in experiment [5] (setting [7]) is 7%; in experiment [5] (setting [8]), 95% (active); in experiment [5] (at 50.0 µM), 96.5% (active); in experiment [6] (setting [7]), 0%; in experiment [6] (setting [8]), 97% (active); in experiment [6] (at 50.0 µM), 97.7% (active).
With `CN(C)C1CCC2C3CC=C4CC(OC=O)CCC4(C)C3CCC21C` (stereo not given), the growth inhibition in experiment [1] (setting [7]) was -1%; in experiment [1] (setting [8]) it was 48%; in experiment [1] (at 50.0 µM), 71.2% (active); in experiment [2] (setting [7]), 2%; in experiment [2] (setting [8]), 42%; in experiment [2] (at 50.0 µM), 17.3%. In addition, the growth inhibition is 2% in experiment [3] (setting [7]); 60% in experiment [3] (setting [8]); 65.5% in experiment [3] (at 50.0 µM); 17% in experiment [4] (setting [7]); 83% (active) in experiment [4] (setting [8]); 76.4% (active) in experiment [4] (at 50.0 µM). Besides, the growth inhibition in experiment [5] (setting [7]) is 0%; in experiment [5] (setting [8]) it was 86% (active); in experiment [5] (at 50.0 µM) it was 48.8%; in experiment [6] (setting [7]) it was -11%; in experiment [6] (setting [8]) it was 52%; in experiment [6] (at 50.0 µM), 45.7%.
Consider `c1ccc(NN=C(c2ccccc2)c2ccccc2)cc1`, for which the growth inhibition in experiment [1] (setting [7]) is -2%; in experiment [1] (setting [8]), 76% (active); in experiment [1] (at 50.0 µM) it was 94.2% (active); in experiment [2] (setting [7]), -17%; in experiment [2] (setting [8]), 55%; in experiment [2] (at 50.0 µM), 94.3% (active). The growth inhibition was 7% in experiment [3] (setting [7]); 68% in experiment [3] (setting [8]); 95.8% (active) in experiment [3] (at 50.0 µM); 1% in experiment [4] (setting [7]); 63% in experiment [4] (setting [8]); 91.8% (active) in experiment [4] (at 50.0 µM). Besides, the growth inhibition in experiment [5] (setting [7]) was 12%; in experiment [5] (setting [8]) it was 83% (active); in experiment [5] (at 50.0 µM), 93.8% (active); in experiment [6] (setting [7]), 12%; in experiment [6] (setting [8]), 91% (active); in experiment [6] (at 50.0 µM) it was 95.2% (active).
In the case of `C/C(=N\NC(=S)N1CCCC1)c1cnccn1`, the growth inhibition in experiment [1] (setting [7]) was 61%; in experiment [1] (setting [8]) it was 98% (active); in experiment [1] (at 50.0 µM), 98.8% (active); in experiment [2] (setting [7]), 56%; in experiment [2] (setting [8]), 99% (active); in experiment [2] (at 50.0 µM), 99% (active). For the same compound, the growth inhibition was 77% (active) in experiment [3] (setting [7]); 98% (active) in experiment [3] (setting [8]); 99.3% (active) in experiment [3] (at 50.0 µM); 74% (active) in experiment [4] (setting [7]); 98% (active) in experiment [4] (setting [8]); 97.7% (active) in experiment [4] (at 50.0 µM). For the same compound, the growth inhibition was 33% in experiment [5] (setting [7]); 97% (active) in experiment [5] (setting [8]); 99% (active) in experiment [5] (at 50.0 µM); 80% (active) in experiment [6] (setting [7]); 98% (active) in experiment [6] (setting [8]); 99.1% (active) in experiment [6] (at 50.0 µM).
Regarding `CC(=O)OC1OC2C(NC(=O)OC(C)(C)C)C1CC2(OCc1ccccc1)OCc1ccccc1` (stereo not given), the growth inhibition was 35% in experiment [1] (setting [7]); 35% in experiment [1] (setting [8]); 23.6% in experiment [1] (at 50.0 µM); 25% in experiment [2] (setting [7]); 25% in experiment [2] (setting [8]); -24.4% in experiment [2] (at 50.0 µM). The growth inhibition in experiment [3] (setting [7]) was 29%; in experiment [3] (setting [8]), 29%; in experiment [3] (at 50.0 µM), -3.2%; in experiment [4] (setting [7]), 8%; in experiment [4] (setting [8]), 8%; in experiment [4] (at 50.0 µM), 9.6%. In addition, the growth inhibition is 18% in experiment [5] (setting [7]); 18% in experiment [5] (setting [8]); -12.8% in experiment [5] (at 50.0 µM); 28% in experiment [6] (setting [7]); 28% in experiment [6] (setting [8]); 9% in experiment [6] (at 50.0 µM).
On to `O=C(O)c1ccccc1SC(Sc1ccccc1C(=O)O)c1cccc(Cl)c1`, for which the growth inhibition in experiment [1] (setting [7]) was 8%; in experiment [1] (setting [8]), 92% (active); in experiment [1] (at 50.0 µM), 88% (active); in experiment [2] (setting [7]), 7%; in experiment [2] (setting [8]), 97% (active); in experiment [2] (at 50.0 µM), 80% (active). The growth inhibition is 22% in experiment [3] (setting [7]); 99% (active) in experiment [3] (setting [8]); 97% (active) in experiment [3] (at 50.0 µM); -1% in experiment [4] (setting [7]); 87% (active) in experiment [4] (setting [8]); 90% (active) in experiment [4] (at 50.0 µM). For the same compound, the growth inhibition in experiment [5] (setting [7]) was 9%; in experiment [5] (setting [8]), 97% (active); in experiment [5] (at 50.0 µM), 81.5% (active); in experiment [6] (setting [7]), 15%; in experiment [6] (setting [8]), 97% (active); in experiment [6] (at 50.0 µM) it was 98% (active).
For `CCCCCCCCCCCC(=O)OCCOP(=O)(OCC)OCC`, the growth inhibition was -1% in experiment [1] (setting [7]); 91% (active) in experiment [1] (setting [8]); 87.2% (active) in experiment [1] (at 50.0 µM); 2% in experiment [2] (setting [7]); 98% (active) in experiment [2] (setting [8]); 20.9% in experiment [2] (at 50.0 µM). The growth inhibition in experiment [3] (setting [7]) was 4%; in experiment [3] (setting [8]), 99% (active); in experiment [3] (at 50.0 µM) it was 96.5% (active); in experiment [4] (setting [7]), -4%; in experiment [4] (setting [8]), 97% (active); in experiment [4] (at 50.0 µM), 74.7% (active). Moreover, the growth inhibition in experiment [5] (setting [7]) is -1%; in experiment [5] (setting [8]) it was 97% (active); in experiment [5] (at 50.0 µM), -9.15%; in experiment [6] (setting [7]), -1%; in experiment [6] (setting [8]), 98% (active); in experiment [6] (at 50.0 µM), 79.2% (active).
